Results on 14 compounds are retold here after PubChem BioAssay (NCI).

About 83,000 compounds went through this panel and 20% of them were active in at least one assay; those are over-represented in the sample as a whole.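 Compound tested at a single concentration for 48 hours in 96-well plates; a percent growth value below 10 was scored as active.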 A number with no mark means an inactive call.

For this experiment, the system named is OVCAR-8 ovarian. Description: NCI-60 one-dose screen, 48 h (100 = growth as untreated, 0 = no growth, -100 = all killed). The note with it: 10 µM unless noted.
Turning to `CN(C)CCCNC(=O)c1cncnc1Nc1ccc2c(ccn2Cc2cccc(F)c2)c1`, the growth was 101%.

As to `CCOC(=O)/C(=C(/C)NCC(C)C)c1cc(O)c(O)c2c(C)cc(=O)[nH]c12`, the growth is 23.8%.

For `COc1ccc(Nc2ncc(C#N)c(NCCCNC(=O)C3CCC3)n2)cc1`, the growth is 64%.

Turning to `C=C1SC(=Nc2ccccc2Cl)N(C(=O)c2sc3ccccc3c2Cl)C1(C)C`, the growth is 61.4%.

For the compound `CN1CC(c2ccc(Br)cc2)C(C(=O)c2ccc(Br)cc2)C12C(=O)Nc1ccccc12` (centres undefined), the growth is 83.8%.

For the compound `CC(C)Cc1nc(Nc2ccccc2)[nH]c(=O)c1C#N`, the growth is 64.4%.

As to `CC(C)(C)c1ccc(S(=O)(=O)Oc2ccc(-c3sc4cc(OS(=O)(=O)c5ccc(C(C)(C)C)cc5)ccc4c3C(=O)c3ccc(OCCN4CCCCC4)cc3)cc2)cc1`, the growth was 115%.

Turning to `Nc1ncccc1O`, the growth was 81%.

As to `COc1cc(C[C@H]2COc3cc(O)cc(O)c3C2=O)ccc1O`, the growth is 28.1%.

With `CCN(CC)C(=O)CC1=C(C)/C(=C/c2[nH]c(-c3ccc[nH]3)cc2OC)N=C1C`, the growth was 16.1%.

`COc1ccc(C2CC(c3ccccc3)=NN2C(=O)c2cc(OC)c(OC)c(OC)c2)cc1O` (centres undefined): the growth is 24.4%.

`C[C@@H]1CN(c2cnc(C(=O)Nc3cc(F)cc4cccnc34)cn2)C[C@H](C)N1`: the growth is 61.1%.

Consider `O=C(Nc1cc(Cl)ccc1O)c1ccccc1Nc1ccnc(C(F)(F)F)c1`, for which the growth was 10.6%.

As to `O=c1ccc2ccc(OCCN3CCCCC3)cc2o1`, the growth was 95.2%.
